# Screens deposited in PubChem BioAssay by National Center for Advancing Translational Sciences (NCATS).
# JMJD2A Tudor: blocks the human JMJD2A Tudor domain. O75164. AlphaScreen JMJD2A-Tudor / H3K4me3 peptide binding. Potency, µM (series often up to 114 µM), without a hit: at the highest dose activity change, negative = inhibition, usual class: inhibitors. actives 4.4% (n = 390,000). AID 504339; note: % is set by controls: 0 for no effect and ±100 for the full control effect; nearly all actives have a fitted effect of over 50% in size
# L3MBTL1 inh: blocks human L3MBTL1; AlphaScreen L3MBTL1–H3K9me1 peptide binding; Potency, µM (top dose mostly 57.1 µM), without a hit: top-dose activity, negative = inhibition, actives largely listed as inhibitors; actives 0.66% (n = 230,000); AID 485360; note: % is set by controls: 0 for no effect and ±100 for the full control effect; nearly all actives have a fitted effect of over 60% in size
#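 Displacement of a biotinylated histone H3(1-15) peptide monomethylated at Lys9 (75 nM) from L3MBTL1 (50 nM) was measured by AlphaScreen after a 30 min room-temperature compound incubation; cefsulodin titration served as intraplate control.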
# BAZ2B inh: blocks human BAZ2B | actives 4.4% (n = 360,000) | Potency, µM (highest dose often 114 µM), for the others: at the highest dose activity change, negative = inhibition, actives largely listed as inhibitors | AlphaScreen BAZ2B-H3K14Ac peptide displacement | AID 504333; note: % is set by controls: 0 for no effect and ±100 for the full control effect; nearly all actives have a fitted effect of over 60% in size
# Target sequence (Q9UIF8 whole entry, looked up): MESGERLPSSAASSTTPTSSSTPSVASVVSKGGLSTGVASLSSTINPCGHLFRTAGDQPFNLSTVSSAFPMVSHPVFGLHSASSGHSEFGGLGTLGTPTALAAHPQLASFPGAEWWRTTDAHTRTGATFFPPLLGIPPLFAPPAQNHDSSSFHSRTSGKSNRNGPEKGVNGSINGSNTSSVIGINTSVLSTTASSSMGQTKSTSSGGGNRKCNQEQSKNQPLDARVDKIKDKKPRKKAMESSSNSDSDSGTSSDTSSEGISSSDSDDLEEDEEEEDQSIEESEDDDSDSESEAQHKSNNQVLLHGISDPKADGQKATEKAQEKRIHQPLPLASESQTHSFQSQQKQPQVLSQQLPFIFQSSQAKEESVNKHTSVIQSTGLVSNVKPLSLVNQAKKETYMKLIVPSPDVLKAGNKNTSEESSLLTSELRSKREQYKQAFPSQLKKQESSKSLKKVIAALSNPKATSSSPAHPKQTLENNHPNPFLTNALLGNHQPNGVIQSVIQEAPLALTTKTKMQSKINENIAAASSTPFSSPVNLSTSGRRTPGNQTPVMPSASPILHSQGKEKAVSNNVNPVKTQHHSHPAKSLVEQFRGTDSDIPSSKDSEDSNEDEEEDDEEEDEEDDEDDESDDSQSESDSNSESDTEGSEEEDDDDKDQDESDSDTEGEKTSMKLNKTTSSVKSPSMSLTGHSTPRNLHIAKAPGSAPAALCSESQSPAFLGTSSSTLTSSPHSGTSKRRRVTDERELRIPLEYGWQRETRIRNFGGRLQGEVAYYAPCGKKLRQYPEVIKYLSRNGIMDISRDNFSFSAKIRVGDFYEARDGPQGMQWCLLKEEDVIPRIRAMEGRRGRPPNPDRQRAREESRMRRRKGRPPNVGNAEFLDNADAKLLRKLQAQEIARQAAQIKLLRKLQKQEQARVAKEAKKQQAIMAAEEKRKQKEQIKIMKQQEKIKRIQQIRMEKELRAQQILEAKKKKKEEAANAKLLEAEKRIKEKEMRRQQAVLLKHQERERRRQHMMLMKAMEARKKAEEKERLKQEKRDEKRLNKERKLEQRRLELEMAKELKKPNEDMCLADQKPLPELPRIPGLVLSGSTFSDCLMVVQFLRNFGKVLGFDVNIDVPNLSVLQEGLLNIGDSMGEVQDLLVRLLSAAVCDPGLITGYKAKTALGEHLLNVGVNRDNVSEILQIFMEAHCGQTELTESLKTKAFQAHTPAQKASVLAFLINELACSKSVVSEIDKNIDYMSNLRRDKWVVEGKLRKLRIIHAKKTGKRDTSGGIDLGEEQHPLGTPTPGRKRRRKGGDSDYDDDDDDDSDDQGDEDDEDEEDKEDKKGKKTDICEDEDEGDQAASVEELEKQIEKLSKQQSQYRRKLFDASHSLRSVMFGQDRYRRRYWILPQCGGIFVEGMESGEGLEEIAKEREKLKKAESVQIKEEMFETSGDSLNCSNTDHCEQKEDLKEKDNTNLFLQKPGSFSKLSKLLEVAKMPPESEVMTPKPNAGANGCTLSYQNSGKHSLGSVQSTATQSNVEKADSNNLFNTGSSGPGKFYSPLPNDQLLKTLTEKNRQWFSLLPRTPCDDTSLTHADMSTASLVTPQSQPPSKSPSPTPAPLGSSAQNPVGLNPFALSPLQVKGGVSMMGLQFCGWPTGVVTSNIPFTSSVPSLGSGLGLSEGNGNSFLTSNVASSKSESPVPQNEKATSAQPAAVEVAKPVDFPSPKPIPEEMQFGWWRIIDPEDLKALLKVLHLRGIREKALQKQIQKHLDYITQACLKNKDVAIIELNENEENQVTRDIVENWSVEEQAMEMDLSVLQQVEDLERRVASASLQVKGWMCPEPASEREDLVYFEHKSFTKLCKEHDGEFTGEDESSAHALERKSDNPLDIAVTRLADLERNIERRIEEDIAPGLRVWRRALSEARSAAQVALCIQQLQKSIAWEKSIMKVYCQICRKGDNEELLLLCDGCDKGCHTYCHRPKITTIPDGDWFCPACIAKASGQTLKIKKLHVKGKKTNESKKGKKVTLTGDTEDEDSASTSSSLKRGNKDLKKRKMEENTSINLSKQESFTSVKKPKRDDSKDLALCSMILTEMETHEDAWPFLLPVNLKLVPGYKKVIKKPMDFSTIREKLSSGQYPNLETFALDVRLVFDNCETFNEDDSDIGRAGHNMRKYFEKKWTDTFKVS
#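 Compounds, titrated to a top concentration of 110 uM, were incubated 30 min at room temperature with preformed BAZ2B/acetyl-K14 H3 peptide complex (50 nM each). Proximity signal was measured by AlphaScreen after 20 min with beads.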
# G9a block: inhibitors of human histone lysine methyltransferase G9a. Q96KQ7. G9a H3K9 monomethylation, AlphaScreen, 2 h. Potency, µM (top dose mostly 102 µM), inactives show top-dose activity, negative = inhibition, actives largely listed as inhibitors. actives 8.8% (n = 350,000). AID 504332; note: % is set by controls: 0 for no effect and ±100 for the full control effect; nearly all actives have a fitted effect of over 75% in size
#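 Compounds were preincubated with 20 nM G9a for 15 min, after which biotinylated H3K9 peptide (500 nM) and SAM (20 uM) started a 2 h room-temperature reaction. Monomethylated product was quantified by antibody-based AlphaScreen chemiluminescence.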
# GLS inhibitor: inhibitors of human glutaminase (GLS) | O94925 | GLS enzymatic activity, qHTS titration | Potency, µM (top dose mostly 45.5 µM), for the others: at the highest dose activity change, negative = inhibition, hits mostly inhibitors | actives 0.21% (n = 410,000) | AID 624170; note: % is set by controls: 0 for no effect and ±100 for the full control effect
#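 hKGA in 45 mM KH2PO4 pH 8.2, 0.02% Tween-20 with pin-transferred compounds; 1 mM L-glutamine (stock) plus glutamate oxidase/HRP/Amplex Red coupling added. Fluorescence read initially and after 30 min at RT.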
# HP1b chromo inh: HP1-beta chromodomain-methylated histone interaction inhibition. AlphaScreen HP1-beta / biotin-H3K9me3 peptide binding. Potency, µM (highest dose often 114 µM), for inactives: at the highest dose activity change, negative = inhibition, most hits filed as inhibitors. actives 0.56% (n = 390,000). AID 540317; note: nearly all actives have a fitted effect of over 70% in size
#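 Compound inhibition of the preformed complex between 50 nM HP1-beta and 50 nM biotinylated H3K9me3 peptide was read by AlphaScreen. Buffer was PBS pH 7.4 with 0.01% Tween-20. Incubations ran 30 min at room temperature, with 10 ug/mL donor/acceptor beads.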
# * = called active by the depositor; ? = inconclusive; nt = not tested or not shown; ! = a repeat was not active; [ ] = another dose, or the depositor's remark. Hits are enriched below; roughly 10% of the tested compounds scored in any of these assays. Calls come from the whole dose curve; as a rule, active = well fitted curve in the direction sought with a large enough effect; inconclusive = small, poorly fitted or top-dose-only effect, or another doubt; inactive = no such curve, though single readings can be large; an effect the other way counts as inactive or inconclusive. Potency is the fitted concentration of half-maximal effect.
SMILES,JMJD2A Tudor,L3MBTL1 inh,BAZ2B inh,G9a block,GLS inhibitor,HP1b chromo inh
CC(=O)N1CC[C@H]2CC(=O)CC[C@@]21C,nt,nt,nt,19%[135 µM],nt,nt
NN(CCO)C(=S)Nc1ccc(Cl)cc1,-9%,9%,?,11µM*,35%,37%
CN1c2ccccc2C(=O)NC1c1ccc(Cl)cc1 (stereo not given),-6%,5%,-6%,45µM*,-2%,24%
CCC(Oc1ccccc1F)C(=O)Nc1c(C(=O)c2ccccc2)oc2ccccc12 (stereo not given),63%,nt,54%,101%[59 µM],-3%,85%
CN(C)c1ccc(C2SCCN2C(=O)c2ccc([N+](=O)[O-])cc2)cc1 (stereo not given),?,-18%,45µM*,?,29%,?
CCOc1cc(C2C(C(=O)OC)=C(C)NC3=C2C(=O)c2ccccc23)c(Br)cc1O (stereo not given),35µM*,nt,22µM*,16µM*,23%,?
CCCN1CNc2c(c(=O)[nH]c(=S)n2CCc2ccc(Cl)c(Cl)c2)C1,-4%,nt,nt,nt,nt,37%
O=C(NCc1ccccn1)C(=O)Nc1ccccc1,-18%,10%,1%,-3%,-3%,32%
Cc1ccc(C)c(Nc2nc3c(S(=O)(=O)c4ccc(C(C)C)cc4)nnn3c3ccsc23)c1,-15%,nt,79µM*,-31%[59 µM],5%,18%
COc1ccc2c(CN3CCN(Cc4ccccc4)CC3)cc(=O)oc2c1,nt,nt,nt,nt,10%,nt
Cc1ccc(C(=O)C2=C(O)C(=O)N(Cc3cccnc3)C2c2ccc(Br)cc2)o1 (stereo not given),-20%,nt,-1%,?,0%,8%
CCOC(=O)c1c(CCl)nc2ccccc2c1C,89µM*,-7%,?,?,0%,32%
COc1ccc(Cn2c(CCC(=O)Nc3ccc(C)cc3)nc3cccnc32)cc1,79µM*!,nt,-12%,1%[59 µM],3%,8%
O=C(NCc1ccccn1)c1cccc(S(=O)(=O)NCc2ccccc2)c1,-13%,-4%,56µM*,15%,2%,45%
Cc1nn(-c2ccccc2)c(C)c1C(=O)OCC(=O)Nc1ccc2c(c1)OCO2,?,0%,-7%,79µM*,3%,-2%
CCN1CCN(C(=S)NC(=O)c2cccs2)CC1,8.9µM*,nt,?,50µM*,-6%,-17%
COCCCn1c(=N)c(C(=O)NC2CCCCC2)cc2c(=O)n3cc(C)ccc3nc21,2%,nt,3%,5%[59 µM],-5%,32%
N#Cc1c(N2C(=O)C3C4C=CC(C4)C3C2=O)sc2c1CCC2 (stereo not given),-13%,16%,8%,-17%[12.7 µM],4%,29%
CCC(=O)N(C)/C=C1\Sc2ccccc2C1=O,-21%[11.4 µM],-2%,56µM*,?,15%,32%
CC(Cc1ccccc1)(NC(=O)CN)c1ccccc1 (stereo not given),nt,nt,79µM*,18%[59 µM],nt,nt
C=CCSc1nc2c(c(=O)[nH]c(=O)n2C)n1Cc1ccc(C)cc1,-19%,-10%,1%,14µM*,8%,-6%
COc1ccc(N2CCN(C(=O)c3ccc(SC)cc3OC)CC2)cc1,-34%,?,-37%,28µM*,1%,-10%
N#C/C(=N\Nc1ccccc1)C(N)=S,22µM*,-11%,?,1.6µM*,11µM*,-21%
COc1ccc(-c2nc3scc(CCNS(=O)(=O)c4cccs4)n3n2)cc1,-17%,nt,-10%,-16%[59 µM],-7%,33%
CCCCNC(=O)CCn1c(=O)c2ccccc2n(Cc2cccc(Cl)c2)c1=O,-6%,nt,5%,9%[59 µM],3%,-15%
SMILES,JMJD2A Tudor,L3MBTL1 inh,BAZ2B inh,G9a block,GLS inhibitor,HP1b chromo inh
Cc1cccc(CCNC(=O)c2nn(C)c3c2CSc2ccccc2-3)c1,-8%,nt,-11%,-28%[59 µM],-9%,30%
COc1ccc(-c2nc3c(C#N)c[nH]n3c2NC2CCCC2)cc1,1%,nt,1%,?,13µM*,28%
Cc1ccc2nc(NCc3ccco3)c(C=NCc3ccco3)c(=O)n2c1,1%,?,50µM*,3%[59 µM],1%,31%
CCOC(=O)c1c(C)[nH]c(CCC(=O)Nc2cc(C)ccc2OC)c1C,-24%,nt,-27%,-7%[59 µM],-10%,14%[57 µM]
Brc1nnc2n1-c1ccccc1Sc1ccccc1-2,-7%,-1%,10%,-23%[59 µM],11%,8%
CCSc1nnc(-c2ccc(S(=O)(=O)N3CCOCC3)cc2)n1CC1CCCO1 (stereo not given),-10%,4%,9%,-20%[59 µM],3%,4%
CN(C)CCCn1cc(C2=C(c3c[nH]c4ccccc34)C(=O)NC2=O)c2ccccc21,nt,nt,nt,14µM*,nt,nt
CCOC(=O)Nc1ccc2c(CN3CCC(C(=O)OC)CC3)cc(=O)oc2c1,-3%,nt,-2%,-29%,-1%,35%
Cc1ccc(Cl)cc1NC(=O)CCCN1C(=O)CCn2nc(-c3cn(C)c4ccccc34)cc21,-19%,nt,-5%,2%[59 µM],5%,13%[57 µM]
CC(=NNc1ccccc1)C(C)=NNc1ccccc1,-29%,nt,nt,nt,6%,37%
COc1ccc2c(c1)NC(c1ccc(Cl)cc1)=NC(c1cccs1)=N2,14µM*,nt,-28%,?,5%,?
CCc1ccccc1NC(=O)Nc1cc(C(=O)NCc2ccc(OC)cc2)ccc1N1CCCC1,-3%,nt,15%,34%[59 µM],20%,57%
Cc1ccc(CN2CCc3nc(Nc4ccc5c(c4)OCCO5)ncc3C2)cc1,45µM*,nt,40µM*,-24%[12.7 µM],4%,?
Cc1ccc(-c2cc3nccc(-c4cc([N+](=O)[O-])ccc4O)n3n2)cc1,-18%,nt,?,-51%[59 µM],8.9µM*,14%
O=C(CC(c1ccccc1)c1ccccc1)Nc1ncn[nH]1,-22%,nt,79µM*,-40%[12.7 µM],2%,36%
